According to PubChem BioAssay:
Activity calls are given as the source filed them.

Experiments:
[1] = small molecules captured by biotinylated probe aFSTL3 – biochemical, small-molecule microarray, fluorescence 635/667, stem cell growth factor project, primary screen (AID 1064); conditions: higher = more signal;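 note: measures binding of the biotinylated anti-FSTL3 antibody to printed compounds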
[2] = binders from COS7 lysate, DM2A8 probe, primary screen, torsin A project, cell lysate, small-molecule microarray, fluorescence 635/667 (AID 1065); conditions: higher = more signal, COS7 lysate expressing mutant human TOR1A
[3] = small molecules captured by biotinylated probe aFGF2 – biochemical, small-molecule microarray, fluorescence 635/667, stem cell growth factor project, primary screen (AID 1067); conditions: higher = more signal;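 note: measures binding of biotinylated aFGF2 protein to printed compounds on slides; z-score merges feature fluorescence and signal-to-noise across triplicate slides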
[4] = small molecules captured by biotinylated probe aFGF10 – biochemical, small-molecule microarray, fluorescence 635/667, stem cell growth factor project, primary screen (AID 1071); conditions: higher = more signal;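 note: score merges 667 nm spot intensity and signal to noise from triplicate slides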
[5] = target: Neurogenic locus notch homolog protein 2 (Homo sapiens) (UniProt Q04721); assay: small molecules binding Notch2 protein – biochemical, small-molecule microarray, 635 nm fluorescence, stem cell growth factors, primary screen (AID 1073); conditions: higher = more signal
Neurogenic locus notch homolog protein 2 (Homo sapiens), sequence (Q04721 whole entry, looked up, canonical isoform): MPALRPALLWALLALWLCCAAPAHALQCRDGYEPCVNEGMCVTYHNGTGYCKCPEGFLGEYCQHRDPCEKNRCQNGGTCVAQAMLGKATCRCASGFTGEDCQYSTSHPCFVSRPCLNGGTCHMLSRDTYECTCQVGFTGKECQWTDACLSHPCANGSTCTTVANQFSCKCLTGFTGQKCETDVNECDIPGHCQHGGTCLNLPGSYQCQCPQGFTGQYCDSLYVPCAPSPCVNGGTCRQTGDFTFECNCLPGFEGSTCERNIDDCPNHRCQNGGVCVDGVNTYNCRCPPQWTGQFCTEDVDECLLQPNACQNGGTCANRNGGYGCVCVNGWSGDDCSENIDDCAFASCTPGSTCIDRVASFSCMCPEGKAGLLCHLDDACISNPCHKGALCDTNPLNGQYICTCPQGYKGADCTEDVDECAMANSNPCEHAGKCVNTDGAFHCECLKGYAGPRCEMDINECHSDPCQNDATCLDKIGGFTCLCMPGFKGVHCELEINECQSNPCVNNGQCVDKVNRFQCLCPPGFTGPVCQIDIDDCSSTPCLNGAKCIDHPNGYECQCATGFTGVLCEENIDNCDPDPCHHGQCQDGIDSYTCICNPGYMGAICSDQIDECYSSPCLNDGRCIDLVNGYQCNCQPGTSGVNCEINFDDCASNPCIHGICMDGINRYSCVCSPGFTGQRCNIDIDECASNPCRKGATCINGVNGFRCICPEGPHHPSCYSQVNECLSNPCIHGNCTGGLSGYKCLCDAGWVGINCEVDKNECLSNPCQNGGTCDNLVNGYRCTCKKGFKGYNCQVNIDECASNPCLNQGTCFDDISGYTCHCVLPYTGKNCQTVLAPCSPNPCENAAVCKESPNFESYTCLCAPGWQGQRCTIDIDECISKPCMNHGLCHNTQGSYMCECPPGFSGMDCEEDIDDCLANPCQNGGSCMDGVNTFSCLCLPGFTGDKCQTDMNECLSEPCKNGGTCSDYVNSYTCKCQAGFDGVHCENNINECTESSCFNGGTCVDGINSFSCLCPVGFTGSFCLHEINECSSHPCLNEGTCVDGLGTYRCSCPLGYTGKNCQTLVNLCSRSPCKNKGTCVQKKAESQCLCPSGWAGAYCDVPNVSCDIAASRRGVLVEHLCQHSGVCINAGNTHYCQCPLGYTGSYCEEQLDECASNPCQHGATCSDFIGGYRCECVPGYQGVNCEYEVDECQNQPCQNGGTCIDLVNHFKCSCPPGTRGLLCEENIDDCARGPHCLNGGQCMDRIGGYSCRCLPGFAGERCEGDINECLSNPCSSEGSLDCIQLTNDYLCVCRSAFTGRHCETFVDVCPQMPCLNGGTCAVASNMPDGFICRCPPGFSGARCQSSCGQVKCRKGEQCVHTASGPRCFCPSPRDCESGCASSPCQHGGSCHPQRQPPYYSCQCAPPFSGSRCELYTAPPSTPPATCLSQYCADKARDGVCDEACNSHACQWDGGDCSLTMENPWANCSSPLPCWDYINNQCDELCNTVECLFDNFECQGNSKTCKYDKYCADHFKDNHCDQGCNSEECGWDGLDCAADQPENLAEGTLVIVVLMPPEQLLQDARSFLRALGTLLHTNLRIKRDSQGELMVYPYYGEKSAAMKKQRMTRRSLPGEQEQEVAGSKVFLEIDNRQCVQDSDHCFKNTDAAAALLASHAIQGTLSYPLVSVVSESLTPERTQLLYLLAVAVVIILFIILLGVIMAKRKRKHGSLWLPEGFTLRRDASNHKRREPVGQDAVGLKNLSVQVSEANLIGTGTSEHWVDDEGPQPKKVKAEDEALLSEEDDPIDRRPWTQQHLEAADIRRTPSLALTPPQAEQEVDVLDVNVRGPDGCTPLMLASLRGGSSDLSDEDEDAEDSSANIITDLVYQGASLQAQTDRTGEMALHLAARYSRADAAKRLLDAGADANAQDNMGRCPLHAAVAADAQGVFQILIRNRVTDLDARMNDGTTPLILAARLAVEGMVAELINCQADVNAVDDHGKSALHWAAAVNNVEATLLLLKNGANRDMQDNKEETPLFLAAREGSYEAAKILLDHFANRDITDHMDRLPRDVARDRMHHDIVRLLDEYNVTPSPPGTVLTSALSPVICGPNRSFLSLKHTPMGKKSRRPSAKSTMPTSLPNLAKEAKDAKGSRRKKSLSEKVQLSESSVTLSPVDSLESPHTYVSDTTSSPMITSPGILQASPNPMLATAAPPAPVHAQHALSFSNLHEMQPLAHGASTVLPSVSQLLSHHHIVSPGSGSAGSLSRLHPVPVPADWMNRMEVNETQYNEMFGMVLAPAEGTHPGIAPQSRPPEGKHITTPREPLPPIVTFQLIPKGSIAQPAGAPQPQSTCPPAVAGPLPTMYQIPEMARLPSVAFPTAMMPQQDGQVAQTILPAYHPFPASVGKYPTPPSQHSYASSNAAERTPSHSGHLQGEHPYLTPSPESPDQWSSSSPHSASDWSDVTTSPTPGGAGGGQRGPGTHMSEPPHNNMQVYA

[6] = target: Pro-neuregulin-1, membrane-bound isoform (Homo sapiens) (UniProt Q02297); assay: small molecules binding neuregulin-1 protein – biochemical, small-molecule microarray, fluorescence 635/667, psychiatric disease protein project, primary screen (AID 1075); conditions: NRG1 binding, 635 nm fluorescence, higher = more signal;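 note: score combines 667 nm spot fluorescence with signal to noise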
[7] = tested on: Neuregulin-1 EGF-like domain; assay: small molecules binding NRG1 EGF domain – biochemical, small-molecule microarray, 635 nm fluorescence, primary screen (AID 1081); conditions: higher = more signal;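 note: binding of the protein to compounds printed on small-molecule microarray slides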
[8] = FRG1 expression reporter modulators in myotubes – cell-based, C2C12 myotubes, firefly/Renilla luciferase, luminescence, FRG1 inhibition for FSHD, primary screen (AID 1084); conditions: FRG1 promoter luciferase, higher = more signal, called active from +8 up or from −8 down
[9] = small molecules captured by biotinylated probe aFST – biochemical, small-molecule microarray, fluorescence 635/667, stem cell growth factor project, primary screen (AID 1086); conditions: higher = more signal;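 note: score merges 667 nm fluorescence with signal-to-noise of each printed compound spot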
[10] = binders of probe aHhip on microarray, primary screen, stem cell growth factor project, biochemical, small-molecule microarray, fluorescence 635/667 (AID 1087); conditions: higher = more signal;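 note: score merges spot fluorescence at 667nm with spot signal to noise ratio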
[11] = tested on: PRMT1 (protein arginine N-methyltransferase 1); assay: small molecules binding arginine methyltransferase PRMT1 – biochemical, small-molecule microarray, 635 nm fluorescence, primary screen (AID 1088); conditions: higher = more signal;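 note: binding of Prmt1 protein to compounds spotted on small-molecule microarray slides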
[12] = growth effects on S. cerevisiae YJM789 – YJM789 clinical isolate, OD600, 24 h, basal, primary screen (AID 1089); conditions: higher = more signal, called active from +8 up or from −8 down;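 note: growth of clinical yeast isolate S. cerevisiae YJM 789 seeded 1000 cells per well; test concentration not given here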
[13] = S. pombe growth modifiers, basal conditions – strain 972, OD600, 24 h, no modulator, primary screen (AID 1090);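 note: basal condition with compound alone and no growth modifier present; test concentration not given here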; conditions: S. pombe 972 growth, higher = more signal, called active from +8 up or from −8 down
[14] = budding yeast growth modifiers under rapamycin – strain BY4716, OD600, 96 h, primary screen (AID 1091); note: test concentration not given here; conditions: S. cerevisiae BY4716 + rapamycin, higher = more signal, called active from +8 up or from −8 down
[15] = target: Torsin-1A-interacting protein 2 (Homo sapiens) (UniProt Q8NFQ8); assay: small molecules binding lysate-expressed LULL1 – cell lysate, human LULL1 lysate, 635/667 nm fluorescence, primary screen (AID 1092); conditions: small-molecule microarray, hLULL1 lysate binding, 635 nm fluorescence; higher = more signal;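 note: probe is lysate of COS7 cells overexpressing human LULL1; score merges per-feature 667 nm fluorescence with signal-to-noise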
[16] = optical density change of DRC41 E. coli – strain DRC41, OD650, 24 h, E. coli filamentation project, primary screen (AID 1093);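 note: MC1000 strain lacking acrAB efflux and sulA so SOS filamentation is blocked; test concentration not given here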; conditions: E. coli DRC41 growth, higher = more signal, called active from +8 up or from −8 down
[17] = probe aLefty2 binding to arrayed compounds – biochemical, biotinylated probe, 635/667 nm fluorescence, primary screen (AID 1094); conditions: small-molecule microarray, higher = more signal;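 note: score merges spot fluorescence near 667 nm with spot signal-to-noise ratio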
[18] = tested on: Noggin (protein binding on small-molecule microarray); assay: small molecules binding Noggin protein – biochemical, 635/667 nm fluorescence, primary screen (AID 1095); conditions: 635 nm fluorescence, higher = more signal;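 note: score merges 667 nm feature fluorescence with signal to noise over triplicate slides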
[19] = target: Neurogenic locus notch homolog protein 3 (Homo sapiens) (UniProt Q9UM47); assay: small molecules binding NOTCH3 protein – biochemical, 635/667 nm fluorescence, primary screen (AID 1096); conditions: small-molecule microarray, 635 nm fluorescence, higher = more signal
Neurogenic locus notch homolog protein 3 (Homo sapiens), sequence (Q9UM47 whole entry, looked up): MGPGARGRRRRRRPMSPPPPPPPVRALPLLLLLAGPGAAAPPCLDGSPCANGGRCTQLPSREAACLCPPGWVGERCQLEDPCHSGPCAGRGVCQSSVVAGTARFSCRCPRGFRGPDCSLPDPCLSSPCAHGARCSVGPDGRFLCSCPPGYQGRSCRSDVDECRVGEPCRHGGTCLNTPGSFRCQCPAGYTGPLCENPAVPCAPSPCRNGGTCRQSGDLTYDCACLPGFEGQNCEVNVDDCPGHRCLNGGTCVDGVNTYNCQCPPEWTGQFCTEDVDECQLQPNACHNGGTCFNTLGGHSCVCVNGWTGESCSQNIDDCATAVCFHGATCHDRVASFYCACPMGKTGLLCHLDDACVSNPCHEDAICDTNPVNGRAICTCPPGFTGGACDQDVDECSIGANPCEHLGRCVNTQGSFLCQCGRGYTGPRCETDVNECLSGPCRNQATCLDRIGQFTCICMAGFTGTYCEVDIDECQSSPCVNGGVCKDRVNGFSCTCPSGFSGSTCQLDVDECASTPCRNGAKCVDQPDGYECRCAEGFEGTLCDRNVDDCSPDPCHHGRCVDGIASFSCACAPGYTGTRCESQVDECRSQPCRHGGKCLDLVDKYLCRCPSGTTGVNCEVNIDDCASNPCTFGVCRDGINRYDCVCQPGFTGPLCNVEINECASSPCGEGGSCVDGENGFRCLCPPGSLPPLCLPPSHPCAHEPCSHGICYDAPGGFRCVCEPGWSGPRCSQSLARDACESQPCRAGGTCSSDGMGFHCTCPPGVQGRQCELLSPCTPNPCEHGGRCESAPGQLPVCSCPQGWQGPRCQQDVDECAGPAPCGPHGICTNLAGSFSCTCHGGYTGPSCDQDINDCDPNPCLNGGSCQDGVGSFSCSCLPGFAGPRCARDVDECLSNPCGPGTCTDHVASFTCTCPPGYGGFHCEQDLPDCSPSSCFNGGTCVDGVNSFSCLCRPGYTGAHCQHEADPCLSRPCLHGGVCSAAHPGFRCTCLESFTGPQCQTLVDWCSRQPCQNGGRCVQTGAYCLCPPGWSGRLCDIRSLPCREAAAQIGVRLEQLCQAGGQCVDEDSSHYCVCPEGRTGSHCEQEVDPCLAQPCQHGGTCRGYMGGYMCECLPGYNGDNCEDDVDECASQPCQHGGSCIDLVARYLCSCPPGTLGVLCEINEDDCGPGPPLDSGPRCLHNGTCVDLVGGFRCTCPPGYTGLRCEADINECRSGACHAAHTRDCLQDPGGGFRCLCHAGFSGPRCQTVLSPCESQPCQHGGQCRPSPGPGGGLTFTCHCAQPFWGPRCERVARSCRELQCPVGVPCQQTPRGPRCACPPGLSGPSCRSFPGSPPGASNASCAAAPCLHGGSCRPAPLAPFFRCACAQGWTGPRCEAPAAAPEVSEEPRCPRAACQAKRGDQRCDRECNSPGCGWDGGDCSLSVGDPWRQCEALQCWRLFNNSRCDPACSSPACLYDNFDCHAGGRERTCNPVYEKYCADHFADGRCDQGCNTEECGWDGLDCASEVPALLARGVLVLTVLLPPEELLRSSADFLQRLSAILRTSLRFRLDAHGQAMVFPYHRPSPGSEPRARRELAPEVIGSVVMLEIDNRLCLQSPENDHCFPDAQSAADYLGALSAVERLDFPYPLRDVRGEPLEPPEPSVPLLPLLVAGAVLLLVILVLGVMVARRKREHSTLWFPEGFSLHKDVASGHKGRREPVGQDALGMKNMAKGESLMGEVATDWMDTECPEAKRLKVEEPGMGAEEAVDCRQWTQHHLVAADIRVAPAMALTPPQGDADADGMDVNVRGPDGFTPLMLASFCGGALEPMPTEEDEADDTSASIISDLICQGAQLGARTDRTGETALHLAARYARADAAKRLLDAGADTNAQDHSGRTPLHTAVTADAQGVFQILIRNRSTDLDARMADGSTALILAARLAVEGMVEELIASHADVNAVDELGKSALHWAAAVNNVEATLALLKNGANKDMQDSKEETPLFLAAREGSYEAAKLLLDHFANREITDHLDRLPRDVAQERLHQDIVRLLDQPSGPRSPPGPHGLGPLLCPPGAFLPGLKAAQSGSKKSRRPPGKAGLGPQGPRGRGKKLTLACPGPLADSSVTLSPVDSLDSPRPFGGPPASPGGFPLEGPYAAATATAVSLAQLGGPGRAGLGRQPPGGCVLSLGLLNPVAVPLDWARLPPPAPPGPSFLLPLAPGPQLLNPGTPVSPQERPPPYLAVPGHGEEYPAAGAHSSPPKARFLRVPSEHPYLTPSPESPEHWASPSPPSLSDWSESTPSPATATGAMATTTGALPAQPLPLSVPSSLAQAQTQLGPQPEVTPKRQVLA

[20] = probe aEGFR binding to arrayed compounds – biochemical, biotinylated probe, 635/667 nm fluorescence, primary screen (AID 1097); conditions: small-molecule microarray, higher = more signal;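 note: probe is a biotinylated anti-EGFR antibody binding compounds printed on slides; score combines fluorescence near 667 nm and signal to noise of each spot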

SMILES | composite z-score [1] | composite z-score [2] | composite z-score [3] | composite z-score [4] | composite z-score [5] | composite z-score [6] | composite z-score [7] | z-score [8] | composite z-score [9] | composite z-score [10] | composite z-score [11] | z-score [12] | z-score [13] | z-score [14] | composite z-score [15] | z-score [16] | composite z-score [17] | composite z-score [18] | composite z-score [19] | composite z-score [20]
[N-]=[N+]=Nc1ccccc1[C@H]1OC(c2ccc(OCCCO)cc2)=N[C@@]1(CCS(=O)(=O)c1ccccc1)C(=O)NCc1ccccc1 | -0.196 | 0.144 | 0.0843 | 0.935 | 1.66 | 1.44 | 1.34 | 5.01 (inactive) | 1.58 | 0.258 | 1.57 | -0.832 (inactive) | 0.342 (inactive) | 2.23 (inactive) | 3.63 | -0.443 (inactive) | 0.154 | 0.669 | 1.1 | 0.174
COC(=O)c1c2oc(c1C(=O)OC)C(=O)N[C@@H](C(C)C)Cn1cc(nn1)C1(CCCCC1)NC(=O)N[C@H](CO)CC2 | -0.458 | 0.104 | -0.124 | 0.471 | -0.178 | 0.356 | 0.859 | -0.965 (inactive) | -0.0464 | 0.0881 | 0.523 | -0.301 (inactive) | -0.772 (inactive) | -0.538 (inactive) | 1.41 | 1.29 (inactive) | -0.116 | 1.59 | 0.171 | -0.163
CC(C)Cc1ccc(CN2CC[C@@H](N)C2)cc1 | -0.103 | -0.816 | -0.219 | -0.711 | -1.3 | -0.505 | -1.11 | -0.132 (inactive) | -0.635 | -0.0193 | -1.05 | -1.18 (inactive) | -21.4 (active) | -4.81 (inactive) | -1.26 | -4.43 (inactive) | -0.119 | -0.707 | -0.462 | -0.336
O=C1C2C=CC(C(O)c3cc(C(F)(F)F)cc(C(F)(F)F)c3)N(Nc3ccccc3)C2C(=O)N1c1ccccc1 (stereo not given) | 0.281 | 1.2 | -0.0064 | 0.35 | 0.649 | 1.8 | 1.12 | 0.995 (inactive) | 0.664 | -0.0994 | 1.29 | 1 (inactive) | -0.158 (inactive) | 3.15 (inactive) | 3.23 | -0.747 (inactive) | -0.0156 | -0.105 | 0.581 | -0.0536
C=CC[C@@]1(C(=O)N2CCCCC2)N=C(c2ccc(OCCCO)cc2)O[C@@H]1c1ccccc1CN=[N+]=[N-] | 0.134 | 0.432 | 0.084 | 0.378 | 1.6 | 1.8 | 1.32 | -1.43 (inactive) | 0.938 | -0.219 | 1.55 | -1.87 (inactive) | 0.0315 (inactive) | 0.819 (inactive) | 3.67 | 0.912 (inactive) | 0.178 | 0.648 | 1.08 | 0.0528
